# According to PubChem BioAssay AID2101 (National Center for Advancing Translational Sciences (NCATS), 2009):
# Values joined by “and” are separate entries in the source; they are usually repeats but may differ in a detail not shown here. Identical values can stand only once. About 300 (0.091%) of roughly 330,000 compounds were called active. Where a call stands in place of a potency, no number is given. Inconclusive results (about 4%) are left out. Calls follow the shape of the dose curve; as a rule, active = well fitted inhibition curve with a large enough effect; inconclusive = small, poorly fitted or top-dose-only effect, or effect the other way, or another doubt; inactive = no such curve, though single readings can be large or run the other way. Many of the other results were omitted from the sample, so actives are more common in it than they were. A structure can be active in one record and inactive in another.
# Molecular target: Lysosomal acid glucosylceramidase (Homo sapiens) (UniProt P04062)
# Assay: qHTS Assay for Inhibitors and Activators of N370S glucocerebrosidase as a Potential Chaperone Treatment of Gaucher Disease
# Conditions: N370S GC spleen homogenate, 4MU-glucoside fluorescence; series mostly up to 59.4 µM
# Excerpt: NIH Chemical Genomics Center [NCGC]
# NIH Molecular Libraries Probe Production Centers Network [MLPCN]
# Assay Submitter (PI): Wei Zheng
# Glucocerebrosidase (GC) catalyzes the hydrolysis of beta-glucocerebroside to glucose and ceramide in lysosomes. Mutations in the glucocerebrosidase gene result in Gaucher disease, an autosomal recessive lysosomal storage disorder. Many of the mutations encountered in patients with Gaucher disease are missense alterations that may cause misfolding, decreased stability and/or mistrafficking of this lysosomal protein. […] These inhibitors include iminosugar analogs and three non-iminosugar inhibitors identified from a previous HTS of 62,000 compounds with the wild type recombinant enzyme. However, the enhancement of enzyme activity by the chaperone action of an enzyme inhibitor must be balanced against the direct inhibition of the enzyme. An enzyme activator could also function as a chaperone by binding to the enzyme and helping to correct its misfolding and mistrafficking. While activators for GC have not yet been identified, they may have better therapeutic potential than inhibitors. Therefore the discovery and development of chemical activators may provide a new strategy for the chaperone therapy.
# We have optimized a new assay using N370S mutant GC derived from the spleen of a Gaucher patient. […] In addition, the MLPCN compound library has expanded, which increases the chance of finding new and better probes.
# NCGC Assay Protocol Summary:
# This is a fluorogenic enzyme assay with 4-methylumbelliferyl-beta-D-glucopyranoside as the substrate and N370S glucocerebrosidase from human spleen homogenate as the enzyme preparation. Upon the hydrolysis of this fluorogenic substrate, the resulting product, […] which can be detected by a standard fluorescence plate reader. Data were normalized to the controls for basal activity (without enzyme) and 100% activity (with enzyme). The AC50 values were determined from concentration-response data modeled with the standard Hill equation.
# Assay buffer: 50 mM citric acid (titrated with potassium phosphate to pH 5.0), 100 mM potassium chloride, 10 mM sodium chloride, 1 mM magnesium chloride, 0.01% Tween-20.
# 1536-well assay protocol:
# (1) Add 2 ul/well of spleen homogenate (27 ug final)
# (2) Add 23 nL compounds in DMSO solution. The final titration was 0.5 nM to 58 uM.
# (3) Add 2 ul of substrate (1 mM final)
# (4) Incubate at 37C for 40 min.
# (5) Add 2 ul stop solution (1M NaOH and 1M Glycine mixture, pH 10)
# (6) Detect the assay plate in a ViewLux plate reader (PerkinElmer) with Ex=365 nm and Em=440nm.
# Keywords: Glucocerebrosidase, beta-glucosidase, Gaucher Disease, pharmacological chaperone, chaperone therapy, high throughput screening, glucocerebrosidase inhibitor, MLSMR, MLSCN, NIH Roadmap, qHTS and NCGC
# Potency is read from the fitted curve at half-maximal effect.
row,SMILES,Potency
1,CNCC[C@H](Oc1ccc(C(F)(F)F)cc1)c1ccccc1,inactive and 8.91 µM (active)
2,CC(Cl)Cl,inactive
3,CC(C)CC(C)Nc1ccc(Nc2ccccc2)cc1 (stereo not given),inactive
4,CC(CCC(=O)O)C1CCC2C3C(O)C[C@@H]4CC(O)CC[C@@]4(C)C3CC[C@@]12C (stereo not given in full),inactive
5,CC(=O)[O][Sn]([c]1ccccc1)([c]1ccccc1)[c]1ccccc1,inactive
